# Data published in PubChem BioAssay (EPA / NIEHS).
# Where “and” joins values, the source holds several entries; their conditions need not be identical. Equal entries are not always repeated. Where a structure was tested more than once in an assay, its records may differ in their call. Calls of active or inactive are those of the source. How the source made its calls: active means hit-call score of the fitted dose curve at least 0.9, where 1 is the maximum; inactive means score below 0.9.
# Assay: APR_HepG2_p53Act_72hr: Apredica 72-hour HepG2 Assay for p53 Activation (AID 2282923);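 further: average cellular p53 protein immunofluorescence intensity in HepG2 cells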
# Details: high-content imaging, actives raise or lower the signal
# Protocol: APR_HepG2_72hr is a cell-based, multiplexed-readout assay that uses HepG2, a human liver cell line, with measurements taken at 72 hours after chemical dosing in a 384-well plate.APR_HepG2_p53Act_72hr is one of 10 assay component(s) measured or calculated from the APR_HepG2_72hr assay. It is designed to make measurements of dna content, a form of viability reporter, as detected with fluorescence intensity signals by HCS Fluorescent Imaging technology.Data from the assay component APR_HepG2_p53Act_72hr was analyzed into 1 assay endpoint. This assay endpoint, APR_HepG2_p53Act_72hr, was analyzed with bidirectional fitting relative to DMSO as the negative control and baseline of activity. Using a type of viability reporter, measures of protein for gain or loss-of-signal activity can be used to understand the signaling at the pathway-level as they relate to the gene TP53. Furthermore, this assay endpoint can be referred to as a primary readout, because this assay has produced multiple assay endpoints where this one serves a signaling function. To generalize the intended target to other relatable targets, this assay endpoint is annotated to the dna binding intended target family, where the subfamily is tumor suppressor.
# Cells were treated with dimethyl sulfoxide (DMSO) as a solvent control at a final concentration of 0.5% v/v or with compounds in DMSO with a resulting final DMSO concentration of 0.5% v/v. Compound treatment was done at concentrations of 0.39, 0.78, 1.56, 3.12, 6.24, 12.5, 25, 50, 100, and 200 uM in duplicate on each plate. Cells were treated with compounds for 1, 24, or 72 hr. Carbonyl […] m-chloro-phenylhydrazone (CCCP) and taxol were used as positive controls for mitochondrial function and cytoskeletal stability, respectively; DMSO served as the negative control for this experiment. Cells were fixed by the direct addition of 50 uL formaldehyde in Hank's Balanced Salt Solution (HBSS) to a final concentration of 3.7%. After incubation in the fixation medium for 30 min at room temperature (293-298 K), cells were rinsed twice with HBSS and treated with cell permeabilization buffer (16 uL of 0.5% Triton X-100) for 10 min at room temperature (293-298 K) before labeling. For mitochondrial membrane potential and mitochondrial measurements, pre-fixed cells were incubated with 50 uL of MitoTracker Red CMXRos (Invitrogen) at a concentration of 250 nM for 30 min before fixation. In the remaining cases, post-fixed cells were labeled by incubation with a multiplexed mixture of primary antibodies in HBSS for 60 min at room temperature (293-298 K) to detect immunoreactivity of c-Jun (1:500), phospho-histone H3 (1:100), phospho-histone H2A.x (1:200), p53 (1:400), alpha-tubulin (1:200) and Hoechst 33342 (2 ug/mL). […]
Compound,AC50,outcome
CCCCc1oc2ccccc2c1C(=O)c1cc(I)c(OCCN(CC)CC)c(I)c1,75.5 µM (active),–
O=C(c1ccccc1)c1ccccc1,0.304 µM (active),–
O=C(CCCN1CCC(O)(c2ccc(Cl)cc2)CC1)c1ccc(F)cc1,37.3 µM (active),–
CS(=O)(=O)c1ccc([C@@H](CC2CCCC2)C(=O)Nc2cnccn2)cc1Cl,–,inactive

# Assay: APR_HepG2_NuclearSize_72hr: Apredica 72-hour HepG2 Assay for Nuclear Size (AID 2282925)
# Details: high-content imaging, actives raise or lower the signal
# Method in brief: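 HepG2 cells were exposed to compounds at ten concentrations from 0.39 to 200 uM (duplicate, 0.5% DMSO final) for 72 hr. After fixation in 3.7% formaldehyde, nuclei were stained with Hoechst 33342 (2 ug/mL) and imaged at 20x.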
Compound,outcome,AC50
CCCCCCCCCCCCOS(=O)(=O)O,inactive,–
CCCCCCCCCCCCCCC,inactive,–
OCC(CO)(CBr)CBr,inactive,–
CCCCC(CC)C(=O)O (centres undefined),inactive,–
CN(Cc1cnc2nc(N)nc(N)c2n1)c1ccc(C(=O)N[C@@H](CCC(=O)O)C(=O)O)cc1,inactive,–
O=C1NS(=O)(=O)c2ccccc21,inactive,–
Cc1[nH]nc2c1N=C(c1ccccc1Cl)c1cc([N+](=O)[O-])ccc1N2,–,0.325 µM (active)
CCCCC=O,inactive,–
N=C(N)c1ccc(OCCCCCOc2ccc(C(=N)N)cc2)cc1,–,45.5 µM (active)

# Assay: ATG_CRE_CIS: Attagene CIS-FACTORIAL HepG2 Assay for human cAMP Responsive Element (CRE) binding protein 3 (AID 2282926)
# Details: HepG2 CRE cis-reporter, Attagene multiplexed mRNA; actives raise or lower the signal
# Method in brief: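 HepG2 cells transiently transfected with cis-element-driven multiple reporter transcription units; CRE reporter mRNA measured 24 h after dosing by RT-PCR, 6-FAM labelling, HpaI digestion and capillary electrophoresis. Bidirectional fit versus DMSO baseline.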
Compound,outcome,AC50
O=CC(F)(F)C(F)(F)C(F)(F)C(F)F,inactive,–
O=CC(F)(F)C(F)(F)C(F)(F)F,inactive,–
CCCCCCCCCCCCCCC,inactive,–
NC(C(F)(F)F)C(F)(F)F,inactive,–
Cc1cc(=O)oc2cc(O)ccc12,inactive,–
CCCCc1oc2ccccc2c1C(=O)c1cc(I)c(OCCN(CC)CC)c(I)c1,–,20.9 µM (active)
O=C(c1ccccc1)c1ccccc1,inactive,–
OCC(CO)(CBr)CBr,inactive,–
O=C(NO)c1ccccc1,inactive,8.57 µM (active)
O=C(CCCN1CCC(O)(c2ccc(Cl)cc2)CC1)c1ccc(F)cc1,–,52.9 µM (active)
CCOC=C(C(=O)OCC)C(=O)OCC,inactive,–
C=C(c1ccc(C(=O)O)cc1)c1cc2c(cc1C)C(C)(C)CCC2(C)C,inactive,31.9 µM (active)
CCCCC(CC)C(=O)O (centres undefined),inactive,–
CCOC=O,inactive,–
CN(Cc1cnc2nc(N)nc(N)c2n1)c1ccc(C(=O)N[C@@H](CCC(=O)O)C(=O)O)cc1,inactive,–
CCN(CC)CC,inactive,–
CCCCCCCCCCCC[N+](C)(C)Cc1ccccc1,inactive,19.5 µM (active)
Cn1sccc1=O,–,154 µM (active)

Compound,outcome,AC50
NCCN,inactive,–
CC(C)(C)c1ccc(O)c(O)c1,inactive,47.8 µM (active) and 181 µM (active)
C=CC(F)(F)C(F)(F)C(F)(F)C(F)(F)F,inactive,–
O=C1NS(=O)(=O)c2ccccc21,inactive,–
CCCCCCCCCC=CCC1CC(=O)OC1=O (centres undefined),inactive,–
O=C1Cc2ccccc2N1c1c(Cl)cccc1Cl,inactive,–
C=CC(=O)OCC(CO)(COCC(COC(=O)C=C)(COC(=O)C=C)COC(=O)C=C)COC(=O)C=C,inactive,–
NC(=NCCCCCCN=C(N)/N=C(\N)Nc1ccc(Cl)cc1)/N=C(\N)Nc1ccc(Cl)cc1,inactive,24 µM (active)
CN(C)c1ccc(C(=C2C=CC(=[N+](C)C)C=C2)c2ccccc2)cc1,inactive,2.56 µM (active)
CC(C)c1c(C(=O)Nc2ccccc2)c(-c2ccccc2)c(-c2ccc(F)cc2)n1CC[C@@H](O)C[C@@H](O)CC(=O)O,inactive,–
Cc1[nH]nc2c1N=C(c1ccccc1Cl)c1cc([N+](=O)[O-])ccc1N2,inactive,–
CC(=O)Nc1ccc(O)cc1,inactive,–
COCN(COC)c1nc(N(COC)COC)nc(N(COC)COC)n1,inactive,–
CN(C)CCOC(c1ccccc1)c1ccccc1,inactive,–
CCCCC=O,inactive,–
CCC(=O)C=Cc1ccc(OC)cc1,inactive,–
N=C(N)c1ccc(OCCCCCOc2ccc(C(=N)N)cc2)cc1,inactive,–
